40 compounds from PubChem BioAssay (Tox21) can be followed below.

A number with no mark means an inactive call. Activity calls are given as the source filed them. Calls come from the whole dose curve; as a rule, active = well fitted curve in the direction sought with a large enough effect in the repeat runs; inconclusive = weak or mixed curves; inactive = flat fitted curve, though single readings scatter.
% is set by controls: 0 for no effect and ±100 for the full control effect.

The test in a line: qHTS assay to test for compound auto fluorescence at 535 nm (green) in HepG2 cells (AID 720675). Conditions: green autofluorescence 485/535 nm, 1 h; series mostly up to 91.3 µM. The source says: National Center for Advancing Translational Sciences [NCATS]
NIH Chemical Genomics Center [NCGC]
U.S. Environmental Protection Agency [EPA]
National Institutes of Environmental Health Sciences [NIEHS]
National Toxicology Program [NTP]
U.S. Food and Drug Administration [FDA]
Compound auto fluorescence often interferes with screening of the compound library against various biological targets and signaling pathways. Some of these compounds may have fluorophoric properties. Such properties may interfere with the assay outputs resulting in false positives and/or negatives. To decrease such complications and ensure the compound activities are relevant in terms of biological response, the Tox21 10K compound library was screened for auto fluorescence.
From the fluorophores used as reporter signals in our screening assays, the auto fluorescence equivalencies of compounds against three fluorophores have been evaluated: Triamterene, Fluorescein and Rose Bengal sodium for blue, green and red fluorescence, respectively. The fluorescence intensities were measured using Excitation/Emission wavelengths at 405/460nm, 485/535nm and 540/590nm for blue, green and red labels, respectively. This assay includes the green fluorescence data.
Tox21 Assay Protocol Summary:
2,000 HepG2 cells in 5 uL of culture medium (MEM containing 10% FBS) per well were dispensed into black wall/clear bottom 1536-well plates using a Multidrop Combi Dispenser (ThermoFisher Scientific, Waltham, MA). The assay plates were incubated overnight at 37 C to allow cell attachment to the well bottom, followed by the transfer of 23 nL compound or DMSO vehicle by a pintool work station (Kalypsys , San Diego, CA). After the assay plates were incubated for 1 hr at 37 C and 5% CO2, fluorescence intensities in the assay plates were measured by an Envision (PerkinElmer, Shelton, CT) plate reader using three labels for measuring blue, green and red fluorescence at […] 460, 535 and 590 nm respectively.
In general terms: In qHTS, concentration-response curves come from the screen itself.
In the case of `COC(=O)[C@@H](N)CCCN/C(N)=N/[N+](=O)[O-]`, the outcome was inactive.

For `C=C1CC[C@@]2(O)[C@H]3Cc4ccc(O)c5c4[C@@]2(CCN3CC2CC2)[C@H]1O5`, the call was inactive.

Regarding `CC(Cc1ccccc1)NCCn1cnc2c1c(=O)n(C)c(=O)n2C` (stereo not given), the compound was classed as inactive.

Consider `O=C(O)c1c(Cl)ccc2cc(Cl)cnc12`, for which the call was inactive.

Turning to `CC[C@H](N)c1ccccc1`, the outcome was inactive.

For the compound `CC1NCCOC1c1ccccc1` (stereo not given), the compound was classed as inactive.

As to `CCC1(c2ccccc2)CCC(=O)NC1=O` (stereo not given), the result was inactive.

On to `CC(C)C(C)(N)C#N` (stereo not given), for which the compound was classed as inactive.

With `CC(Cl)(Cl)Cl`, the call was inactive.

For the compound `NC1(c2ccccc2)CCCCC1`, the compound was classed as inactive.

As to `C=CC1(C)OC(=O)N(c2cc(Cl)cc(Cl)c2)C1=O` (stereo not given), the call was inactive.

Consider `COP(=O)(OC)O/C(C)=C/C(=O)N(C)C`, for which the compound was called inactive.

Turning to `CC(C)[N+](C)(CCC(C(N)=O)(c1ccccc1)c1ccccc1)C(C)C`, the fluorescence, % of fluorescein control is -0.0469% [at 18.6 µM].

With `CS(=O)(=O)Cl`, the call was inactive.

Regarding `COc1cccc(C=O)c1`, the compound was classed as inactive.

As for `CCCC(C)C1(CC)C(=O)N=C(S)NC1=O` (stereo not given), the result was inactive.

`NCC1(CC(=O)O)CCCCC1`: the fluorescence, % of fluorescein control is 0.0214% [at 18.6 µM].

As for `CC(C)(C)C(=O)Cl`, the result was inactive.

For `O=C1CCCCC1Cl` (stereo not given), the result was inactive.

On to `CCC1(c2ccccc2)C(=O)N(COC)C(=O)N(COC)C1=O`, for which the result was inactive.

With `CCOP(=S)(OCC)Oc1ccc(Cl)cc1Cl`, the result was inactive.

Regarding `C=CC(=O)OCCN(C)C`, the compound was classed as inactive.

With `Cn1c(CCCC(=O)O)nc2cc(N(CCCl)CCCl)ccc21`, the call was inactive.

`CCc1cc(OC)c(C[C@H](C)N)cc1OC`: the result was inactive.

Turning to `NC(=O)OCCCc1ccccc1`, the compound was classed as inactive.

As for `CCN[C@@H](C)Cc1cccc(C(F)(F)F)c1`, the result was inactive.

In the case of `CCCCCCCC(=O)Cl`, the outcome was inactive.

Regarding `O=C/C=C/c1ccco1`, the outcome was inactive.

In the case of `CC1N=C(N)OC1c1ccccc1` (stereo not given), the outcome was inactive.

As for `CN(C)C1CCCCC1`, the compound was called inactive.

Regarding `CCN[C@@H](C)Cc1ccccc1`, the call was inactive.

On to `O=C(Cl)/C=C/C(=O)Cl`, for which the compound was classed as inactive.

As for `CC(C)(C)c1cc(O)ccc1O`, the result was inactive.

Regarding `CN1C(=O)COc2c(C(=O)NC3CN4CCC3CC4)cc(Cl)cc21` (stereo not given), the outcome was inactive.

As to `C=CCCC#N`, the compound was classed as inactive.

In the case of `CCCCS(=O)(=O)Cl`, the result was inactive.

With `O=C(Cl)OCc1ccccc1`, the call was inactive.

Regarding `S=C=S`, the call was inactive.

With `CON(C)C(=O)Nc1ccc(Br)c(Cl)c1`, the compound was called inactive.

Turning to `[P]#[In]`, the compound was classed as inactive.
